Assay outcomes (PubChem BioAssay)
An excerpt weighted towards active compounds, which were near 31% of everything screened.
CYP2C9 act: human CYP2C9 activators, primary screen, biochemical, luminescence. Cytochrome P450 2C9 (Homo sapiens), P11712. recombinant CYP2C9, luciferin-H conversion; active compounds read high; factor 1 = untreated enzyme, 0 = blocked. activation factor at 5 µM. 1.4% of 96,000 active;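 active = activation factor of 2 or more for CYP2C9 at a 5 µM dose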;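 also: 0 = sulfaphenazole-blocked wells and 1 = vehicle-only wells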
CYP2C9 inhib: blockers of cytochrome P450 2C9 activity – biochemical, luminescence, ADME assay, primary screen | CYP2C9 Supersomes, luciferin-H conversion | 20% of 96,000 active | P11712 | inhibition, % at 5 µM;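 active = blocking of liver enzyme CYP2C9 beyond about 50% at 5 µM, limit read from the data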
CYP2C19 inh: blockers of cytochrome P450 2C19 activity – biochemical, luminescence, ADME assay, primary screen; P33261; CYP2C19 Supersomes, luciferin-H EGE luminescence, 30 min; inhibition, % at 5 µM; 21% of 96,000 active;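 active = CYP2C19 inhibition above a set limit at 5 µM in the primary screen, cut at about 50% in these data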;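 also: plate controls were negative control wells for no effect and 2.5 mM tranylcypromine positive control for full effect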
Target sequence (P33261 whole entry, looked up): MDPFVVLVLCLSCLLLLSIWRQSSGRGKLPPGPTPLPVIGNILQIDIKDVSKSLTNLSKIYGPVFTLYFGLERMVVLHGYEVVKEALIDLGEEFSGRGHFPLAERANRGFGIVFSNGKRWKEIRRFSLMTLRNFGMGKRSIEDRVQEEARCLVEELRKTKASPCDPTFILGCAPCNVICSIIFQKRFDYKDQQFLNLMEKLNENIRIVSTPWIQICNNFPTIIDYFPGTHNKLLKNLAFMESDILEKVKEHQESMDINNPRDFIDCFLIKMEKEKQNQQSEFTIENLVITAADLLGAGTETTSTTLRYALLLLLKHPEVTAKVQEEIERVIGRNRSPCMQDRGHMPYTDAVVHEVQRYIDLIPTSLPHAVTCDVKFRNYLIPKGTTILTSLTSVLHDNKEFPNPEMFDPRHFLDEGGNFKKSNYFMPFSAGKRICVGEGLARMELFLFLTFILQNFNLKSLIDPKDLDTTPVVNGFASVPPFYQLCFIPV
CYP2C19 activ: human CYP2C19 activators, primary screen, biochemical, luminescence. Cytochrome P450 2C19 (Homo sapiens), P33261. AID 1025, 2008. recombinant CYP2C19, luciferin-H EGE luminescence; active compounds read high; 0 = fully inhibited enzyme, 1 = untreated enzyme. 96,000 tested, under 10 active. activation factor at 5 µM;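 active = activation factor of at least 2 at 5 µM in the primary screen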;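 also: 0 = wells with 2.5 mM tranylcypromine and 1 = vehicle-only wells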
* hit, by the source's call.

SMILES	CYP2C9 act	CYP2C9 inhib	CYP2C19 inh	CYP2C19 activ
CCS(=O)(=O)c1ccc(O)c(NC(=O)COc2ccccc2)c1	0.8	16.3	11.4	0.9
COCCCNC(=O)c1ccc(Cn2c(=O)c3ccccc3n(Cc3ccc(C)cc3)c2=O)cc1	0.5	54.0*	47.1	0.5
N#Cc1ccc(Cn2c(=O)c(C#N)c3n(c2=O)CCC3)cc1	1.2	-19.0	89.4*	0.1
CCc1ccc2[nH]c(=O)c(CN(CCO)C(=O)NCc3ccccc3)cc2c1	1.1	-12.6	25.2	0.7
COc1ccc(Cl)cc1NC(=O)CSc1nnc(CN2CCOCC2)n1-c1ccc(Cl)cc1	1	-4.1	1.5	1
Cc1ccc(-n2c(=O)[nH]c3cc(C(=O)NC4CCN(Cc5ccccc5)CC4)ccc3c2=O)cc1	1	1.7	4.2	1
O/N=C/c1cc(Cl)ccc1OCc1cccc2ccccc12	0.2	76.0*	52.7*	0.5
Cc1ccc2c(CC(=O)OCc3nc(N)nc(Nc4ccccc4C)n3)coc2c1	0.5	46.5	11.5	0.9
COc1ccc(C(C)=O)cc1CSCCC#N	1	3.4	7.6	0.9
Cc1cc(N2C(=O)C(=O)/C(=C(/O)c3ccccc3)C2c2cccs2)no1 (stereo unspecified)	0.3	70.8*	0.2	1
CCOC(=O)C1CCN(S(=O)(=O)C(F)(F)c2nc3ccccc3s2)CC1	0.4	64.7*	95.4*	0
Cc1cc(-c2csc(N)n2)c(C)n1CCc1ccccc1	0.3	66.1*	84.3*	0.2
Cc1ccc(C(=O)COC(=O)c2n[nH]c(=O)c3ccccc23)cc1	0.8	20.6	25.8	0.7
CN(CC(=O)Nc1ccncc1)S(=O)(=O)c1ccc(Cl)cc1	0.2	80.1*	100.0*	0
Cc1nc2ccccc2nc1OCC(=O)Nc1cc(C(F)(F)F)ccc1N1CCOCC1	0.7	34.4	7.1	0.9
O=C(O)c1cccc(S(=O)(=O)NCC2CCCO2)c1 (stereo unspecified)	1.2	-18.8	-16.4	1.2
O=C(Nc1ccc(CN2CCOCC2)cc1)c1ccc(-c2ccc(Br)cc2)o1	0.8	23.1	18.2	0.8
Cc1ccccc1CN1C(=O)Nc2ccccc2C(=O)N1C(C)(C)C	1	0.6	18.3	0.8
CCn1c(SCC(=O)NC(C)c2ccccc2)nc2ccccc21 (stereo unspecified)	1.4	-35.9	53.9*	0.5
CCOc1nc(N=C(N)N)nc2c(C)cccc12	0.9	10.7	11.2	0.9
Cc1nn(C(C)C(=O)NCCCc2ccccc2)c(=O)c2cc3occc3n12 (stereo unspecified)	0.3	68.4*	71.4*	0.3
Cc1nc(N)sc1Cc1ccc2c(c1)OCO2	1.1	-6.2	46.3	0.5
CC(=O)NC(Cc1c[nH]c2ccccc12)C(=O)N1CCc2ccccc2C1 (stereo unspecified)	0.5	46.9	75.4*	0.2
Cc1nc(-c2ccccc2)sc1-c1n[nH]c(=S)n1C	0.8	15.1	9.4	0.9
Cc1ccc(C(c2nnnn2C(C)(C)C)N(Cc2ccco2)Cc2cccs2)cc1 (stereo unspecified)	0.2	75.9*	24.5	0.8
SMILES	CYP2C9 act	CYP2C9 inhib	CYP2C19 inh	CYP2C19 activ
CCOC(=O)c1sc(NC(=O)c2cc(-c3ccc(C)cc3)nc3ccccc23)c(C#N)c1C	0.6	41.8	14.6	0.9
CCOC(=O)C1CCCN(Cc2cc(Br)ccc2OC)C1 (stereo unspecified)	0.4	63.0*	78.8*	0.2
FC(F)(F)c1cnc(Oc2ccccc2-c2nnco2)c(Cl)c1	0.8	22.6	95.3*	0
O=C(CSc1ncnc2c1oc1ccccc12)OCc1ccccc1	0.9	12.3	6.2	0.9
CCOc1nc(-c2ccccc2)ccc1-c1noc(COc2ccccc2)n1	0.2	79.7*	60.1*	0.4
NC(=O)C1(N2CCCCC2)CCN(C(=O)NC23CC4CC(CC(C4)C2)C3)CC1	0.4	56.1*	14.2	0.9
COc1ccc(N(CC(=O)NCCSc2ccccn2)S(C)(=O)=O)cc1Cl	0.4	59.5*	54.8*	0.5
CCN1CCc2c(C#N)c(N3CCCCC3)nc(NCc3ccccc3)c2C1	0.3	70.5*	30.5	0.7
O=C(c1cccs1)N(CCO)Cc1cc2cc3c(cc2[nH]c1=O)OCCO3	0.9	11.0	-1.6	1
O=C(OCC(=O)N1CCc2ccccc21)c1cccnc1Cl	1	1.8	9.2	0.9
CCn1c2ccccc2c2cc(/C(C)=N/O)ccc21	0.5	49.5	21.5	0.8
Cc1ccc(S(=O)(=O)Nc2cccc(-c3cn4ccsc4n3)c2)cc1	0	98.9*	100.0*	0
CC(C)CC(=O)Nc1nnn(C)n1	1.1	-5.7	15.0	0.8
O=C1CC(c2cccs2)Cc2nc(NCC3CCCO3)ncc21 (stereo unspecified)	0.3	74.5*	85.2*	0.1
Cc1oc(C)c(C(=O)Nc2ccc(CC(=O)O)cc2)c1C(=O)Nc1ccc(CC(=O)O)cc1	1	3.9	-4.9	1
CO/N=C/NC(=O)c1c(OC)ccnc1Oc1cccc(C(F)(F)F)c1	0.9	9.1	58.3*	0.4
CCN(CC)c1nc(C)c2c(c1C#N)CC(C)(C)OC2	0.8	22.2	20.6	0.8
Cc1cc(C)cc(-n2nnnc2SCC(=O)Nc2nc(-c3ccc(Cl)cc3)cs2)c1	1.6	-59.2	3.6	1
CC1CCCC(C)N1C(=O)COC(=O)c1ccc2c(c1)OCO2 (stereo unspecified)	0.7	29.5	34.7	0.7
COc1ccc(S(=O)(=O)n2cnc3cc(C)c(C)cc32)cc1C	0.6	44.4	49.9	0.5
CC(=O)Oc1ccc(Oc2ccc(-c3noc(C)n3)cc2)cc1	0.7	27.4	24.2	0.8
Cc1ccc(N2C(=O)C3ON(c4ccccc4)C(c4ccncc4)C3C2=O)c(C)c1 (stereo unspecified)	0	95.4*	100.4*	0
O=C(O)C1C(c2ccccc2)C(C(=O)Oc2ccc(O)cc2)C1c1ccccc1 (stereo unspecified)	0.2	80.2*	10.7	0.9
N#Cc1ccsc1NC(=O)CSc1ncnc2ccccc12	0.4	64.5*	30.2	0.7
COC(=O)c1sc2nc(-c3ccccc3)nc(N3CCN(C)CC3)c2c1C	0.9	8.1	14.7	0.9
O=C(CCn1c(=O)[nH]c2ccsc2c1=O)NCCc1ccc(Cl)cc1	0.6	36.1	70.0*	0.3
COc1ccc(CCN(C(=O)C(F)(F)F)C(C(=O)NC2CCCCC2)c2ccc(C)s2)cc1OC (stereo unspecified)	0.6	36.2	-0.4	1
Cc1cccc(NC2=C(Cl)C(=O)OC2NC(=O)c2ccccc2)c1 (stereo unspecified)	0.5	53.5*	39.5	0.6
COC(=O)C1=C(C(=O)OC)SC(=C2C(=S)C(C)(C)N(C(=O)C3CC3)c3ccccc32)S1	0.2	77.7*	69.4*	0.3
O=C(NCc1ccc2c(c1)OCO2)C1CCCN1C(=O)Nc1ccccc1 (stereo unspecified)	1.3	-31.9	28.3	0.7
